Test results from PubChem BioAssay.
Where “and” joins values, the source holds several entries; their conditions need not be identical. Equal entries are not always repeated. Unmarked numbers belong to inactive results. No rule for the calls is given here.

How the values were obtained:
[1] = tested on: Aerobactin synthetase IucA (Klebsiella pneumoniae hvKP1); assay: Biochemical IucA enzyme inhibition primary screen of the Spectrum library (AID 1346200); settings: malachite green pyrophosphate, A620, at 8 µM, stronger effect = lower value;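 also: 100% = wells without compound and 0% = wells lacking enzyme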
[2] = tested on: Aerobactin synthetase IucA (Klebsiella pneumoniae, hypervirulent); assay: IucA enzyme inhibition, biochemical, LOPAC library, absorbance readout (AID 1346212); settings: IucA enzyme assay, absorbance (OD) readout; stronger effect = lower value; concentration not given here;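 also: 100% = no compound wells and 0% = no enzyme wells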

CS(=O)(=O)Nc1ccc([N+](=O)[O-])cc1Oc1ccccc1
activity remaining [1]: 113%
remaining activity [2]: 117%

O=c1ccc2ccc(O)c(O)c2o1
activity remaining [1]: 103%
remaining activity [2]: 116%

CN1C2CCC1CC(OC(c1ccccc1)c1ccccc1)C2 (configuration not stated)
activity remaining [1]: 101%
remaining activity [2]: 113%

CCN(CC)CCCC(C)Nc1c2ccc(Cl)cc2nc2ccc(OC)cc12 (configuration not stated)
activity remaining [1]: 93.4%
remaining activity [2]: 115%

O=C(O)c1ccccc1Nc1ccccc1
activity remaining [1]: 106%
remaining activity [2]: 108%

N=c1nc(N2CCCCC2)cc(N)n1O
activity remaining [1]: 110%
remaining activity [2]: 118%

O=[N+]([O-])c1cccc2c(Br)[nH]nc12
activity remaining [1]: 118%
remaining activity [2]: 110%

O=C(C1CCCCC1)N1CC(=O)N2CCc3ccccc3C2C1 (configuration not stated)
activity remaining [1]: 123%
remaining activity [2]: 104%

NC/C=C/C(=O)O
activity remaining [1]: 107%
remaining activity [2]: 101%

O=c1[nH]cnc2[nH]ncc12
activity remaining [1]: 99.3%
remaining activity [2]: 110%

C=Cc1c(C)c2cc3[nH]c(cc4nc(cc5nc(cc1[nH]2)C(C)=C5CCC(=O)O)C(CCC(=O)O)=C4C)c(C)c3C=C
activity remaining [1]: 97.5%
remaining activity [2]: 107%

CC(=O)N[C@@H](CS)C(=O)O
activity remaining [1]: 110%
remaining activity [2]: 108%

CNCCC(Oc1ccc(C(F)(F)F)cc1)c1ccccc1 (configuration not stated)
activity remaining [1]: 96.1%
remaining activity [2]: 96.6%

CCN(CC)CCNC(=O)c1ccc(N)cc1
activity remaining [1]: 95.4%
remaining activity [2]: 96.2%

CN[C@H](CC(=O)O)C(=O)O
activity remaining [1]: 118%
remaining activity [2]: 118%

OCCN(CCO)c1nc(N2CCCCC2)c2nc(N(CCO)CCO)nc(N3CCCCC3)c2n1
activity remaining [1]: 89.5%
remaining activity [2]: 92.9%

N[C@@H]1CONC1=O
activity remaining [1]: 102%
remaining activity [2]: 112%

NC1(C(=O)O)CC1
activity remaining [1]: 94.3%
remaining activity [2]: 88.1%

O=[N+]([O-])c1cccc2cn[nH]c12
activity remaining [1]: 102%
remaining activity [2]: 114%

NCCCNCCSP(=O)(O)O
activity remaining [1]: 113%
remaining activity [2]: 108%

O=C1OC(=O)C2C3CCC(O3)C12 (configuration not stated)
activity remaining [1]: 117%
remaining activity [2]: 106%

FC(F)(F)c1ccccc1-n1ccnc1
activity remaining [1]: 85.9%
remaining activity [2]: 102%

Nc1c2c(nc3ccccc13)CCCC2
activity remaining [1]: 118%
remaining activity [2]: 119%

CC(C)OC(=O)C(C)(C)Oc1ccc(C(=O)c2ccc(Cl)cc2)cc1
activity remaining [1]: 94.1%
remaining activity [2]: 108%

CC1COc2c(N3CCN(C)CC3)c(F)cc3c(=O)c(C(=O)O)cn1c23 (configuration not stated)
activity remaining [1]: 92.3%
remaining activity [2]: 118%

CCCOc1ccccc1-c1nc2n[nH]nc2c(=O)[nH]1
activity remaining [1]: 97.7%
remaining activity [2]: 125%

CCCNCC(O)COc1ccccc1C(=O)CCc1ccccc1 (configuration not stated)
activity remaining [1]: 104%
remaining activity [2]: 112%

O=C(O)C1=CCCNC1
activity remaining [1]: 98.7%
remaining activity [2]: 96.8%

CC(C)(C)NCC(O)c1ccc(O)c(CO)c1 (configuration not stated)
activity remaining [1]: 110%
remaining activity [2]: 121% and 104%

CN1CCC(=C2c3ccccc3CC(=O)c3sccc32)CC1
activity remaining [1]: 100%
remaining activity [2]: 112%

COC(=O)[C@H]1[C@H]2C[C@@H]3c4[nH]c5cc(OC)ccc5c4CCN3C[C@H]2C[C@@H](OC(=O)c2cc(OC)c(OC)c(OC)c2)[C@@H]1OC
activity remaining [1]: 109%
remaining activity [2]: 102%

COc1cc(Cc2cnc(N)nc2N)cc(OC)c1OC
activity remaining [1]: 93.2%
remaining activity [2]: 76.5%

CCCN(CCC)C(=O)C(CCC(=O)O)NC(=O)c1ccccc1 (configuration not stated)
activity remaining [1]: 115%
remaining activity [2]: 99.4%

O=C1CC2(CCCC2)CC(=O)N1CCCCN1CCN(c2ncccn2)CC1
activity remaining [1]: 118%
remaining activity [2]: 111%

c1ccc2c(c1)CCCC2C1=NCCN1 (configuration not stated)
activity remaining [1]: 110%
remaining activity [2]: 102%

Oc1ccc(O)cc1
activity remaining [1]: 121%
remaining activity [2]: 105%

COC(=O)C1=C(C)NC(C)=C(C(=O)OCCN(C)Cc2ccccc2)C1c1cccc([N+](=O)[O-])c1 (configuration not stated)
activity remaining [1]: 107%
remaining activity [2]: 109%

CC(CN1c2ccccc2Sc2ccccc21)N(C)C (configuration not stated)
activity remaining [1]: 78.1%
remaining activity [2]: 109%

COc1cc2nc(N3CCN(C(=O)C4CCCO4)CC3)nc(N)c2cc1OC (configuration not stated)
activity remaining [1]: 119%
remaining activity [2]: 102%

O=C1NC(=O)C(c2ccccc2)(c2ccccc2)N1
activity remaining [1]: 122%
remaining activity [2]: 124% and 101%

O=C(O)c1cc(=O)c2c(Cl)cc(Cl)cc2[nH]1
activity remaining [1]: 103%
remaining activity [2]: 110%

CC1=C(/C=C/C(C)=C/C=C/C(C)=C/C(=O)O)C(C)(C)CCC1
activity remaining [1]: 109%
remaining activity [2]: 92%

CCCCC[C@H](CC(=O)NO)C(=O)N[C@H](C(=O)N1CCC[C@H]1CO)C(C)C
activity remaining [1]: 109%
remaining activity [2]: 111%

CN(C)CCN(Cc1cccs1)c1ccccn1
activity remaining [1]: 120%
remaining activity [2]: 93%

NCCCC(=O)O
activity remaining [1]: 119%
remaining activity [2]: 123%

NCCCCN
activity remaining [1]: 91.8%
remaining activity [2]: 94.5%
